Values joined by “and” are separate entries in the source; they are usually repeats but may differ in a detail not shown here. Identical values can stand only once. Hit rate of the full screen: of about 260,000 compounds, about 2,200 (0.85%) were called active.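 How the source made its calls: active means compounds whose cAMP rise, as percent of the full-agonist control response, exceeds 60; inactive means the rest.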 Many of the other results were omitted from the sample, so actives are more common in it than they were. More than one record can exist for a structure, and the calls need not agree.
These compounds were tested against Prostaglandin E2 receptor EP2 subtype (Homo sapiens) (UniProt P43116) (assay: EP2 receptor modulators, cAMP readout, primary screen, cell-based, HTRF cAMP, PGE2 stimulation (AID 940;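 further: rat C6 glioma line stably carrying human EP2 under a CMV promoter; the protocol text gives 20 µM as final concentration; 100% = response of wells given 1 µM PGE2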)). Details: EP2-expressing cells, cAMP HTRF FRET, PGE2 co-stimulation; at 25 µM; stronger effect = higher value.
Prostaglandin E2 receptor EP2 subtype (Homo sapiens), sequence (P43116 whole entry, looked up): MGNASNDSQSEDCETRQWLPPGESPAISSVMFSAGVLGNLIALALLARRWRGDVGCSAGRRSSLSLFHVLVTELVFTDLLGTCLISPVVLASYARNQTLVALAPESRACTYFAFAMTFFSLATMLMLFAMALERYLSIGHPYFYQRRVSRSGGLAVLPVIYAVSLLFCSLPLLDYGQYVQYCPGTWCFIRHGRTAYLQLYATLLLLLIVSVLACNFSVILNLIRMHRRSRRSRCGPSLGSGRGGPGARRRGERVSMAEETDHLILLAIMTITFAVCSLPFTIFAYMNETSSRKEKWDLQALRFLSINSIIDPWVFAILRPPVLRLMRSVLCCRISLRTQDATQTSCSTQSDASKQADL

| Structure (SMILES) | induction |
| --- | --- |
| COc1ccc2[nH]c(=O)c(CN(C3CCCC3)C(c3nnnn3Cc3ccccc3)C(C)C)cc2c1 (stereo not drawn) | 40.1% (inactive) |
| Cc1ccc(NC(=O)CSc2nccc(=O)[nH]2)c(C)c1 | -21.1% (inactive) |
| CS(=O)(=O)N1CCCc2cc(C(O)CN3CCN(c4cnccn4)CC3)ccc21 (stereo not drawn) | -3.55% (inactive) |
| CCn1c(=O)oc2cc(S(=O)(=O)N3CCCN(C(C)=O)CC3)ccc21 | -12.2% (inactive) |
| Cc1cc(-c2cccs2)nc(-n2cccc2)n1 | 62.7% (active) |
| CCCc1cc(-c2n[nH]c(=S)n2Cc2ccccc2)cs1 | 87.8% (active) |
| CCOc1cccc(/C(O)=C2/C(=O)C(=O)N(CCN3CCOCC3)C2c2ccc(C)o2)c1 (stereo not drawn) | -20% (inactive) |
| CCOC(=O)C1=C(CNC2CCCCC2)NC(=O)NC1c1cc(C)ccc1C (stereo not drawn) | 34.3% (inactive) |
| CC(C)(C)c1cc(P(=O)(c2ccccc2)c2ccccc2)ccc1O | 66.9% (active) |
| Cc1cc2ccccc2nc1SCC(=O)Nc1ccccc1F | 39.1% (inactive) |
| CC(=O)Nc1c[nH]c(=O)[nH]c1=O | -5.98% (inactive) |
| C=CCn1c(SC(C)C(=O)OC)nc2c1c(=O)[nH]c(=O)n2C (stereo not drawn) | -1.3% (inactive) |
| C=CC1(C)CC(=O)C2(O)C(C)(O1)C(OC(C)=O)C(O)C1C(C)(C)CCC(O)C12C (stereo not drawn) | 102% (active) |
| CCc1cc(N2C3CCC2CC(O)(c2ccco2)C3)n2nc3nc(C)cc(C)c3c2n1 (stereo not drawn) | 13.8% (inactive) |
| CC[C@H]1OC(=O)[C@H](C)[C@@H](O[C@H]2C[C@@](C)(OC)[C@@H](O)[C@H](C)O2)[C@H](C)[C@@H](O[C@@H]2O[C@H](C)C[C@H](N(C)C)[C@H]2O)[C@](C)(O)C[C@@H](C)[C@@H]2N[C@@H](COCCOC)O[C@H]([C@H]2C)[C@]1(C)O | 64.2% (active) and 17.8% (inactive) |
| COc1ccccc1NC(=S)N1CCN(C(c2ccccc2)c2ccccc2)CC1 | 61.4% (active) |
| COc1cccc(CN2CCN(C(=O)c3ccccn3)[C@@H](C)C2)c1 | -14.5% (inactive) |
| CC(C)(C)Oc1ncc(Br)c(OC(C)(C)C)n1 | 31.4% (inactive) |
| CCC(c1nnnn1C(C)(C)C)N(Cc1ccccc1)Cc1cc2ccc(C)cc2[nH]c1=O (stereo not drawn) | 12.1% (inactive) |
| COC(=O)c1ccccc1NC(=O)CSc1nnnn1C | 20.6% (inactive) and 0.97% (inactive) |
| CC(C)(C)NC(=O)C(=O)NN=C1CCCCCCC1 | 27.3% (inactive) |
| COc1cc(C)c(-c2csc(NC(=O)C3(C)CCCO3)n2)cc1C (stereo not drawn) | -62.2% (inactive) |
| CC(=O)Nc1nonc1-c1nc2ccccc2n1Cc1ccccn1 | 4.24% (inactive) |

From PubChem BioAssay AID940 (Emory University Molecular Libraries Screening Center, 2007)
